PubChem BioAssay
Values joined by “and” are separate entries in the source; they are usually repeats but may differ in a detail not shown here. Equal values may be shown once. For part of these data: Measured potencies and affinities stand elsewhere. Active and inactive are the calls of the source. Unless noted, how the calls were made is not given here.

Assays:
[1] = yeast 75Q aggregation reduction – 75Q-TubU reporter (AID 1593); conditions: Yeast 75Q polyglutamine aggregation reporter
[2] = restoration of touch response, mutant HTT neurons – whole organism, C. elegans mechanosensory neurons, N-terminal huntingtin (AID 1599); conditions: C. elegans polyQ-huntingtin mechanosensory neurons, stronger effect = higher value
[3] = blockers of cytochrome c efflux from mitochondria – biochemical, purified mitochondria (AID 1603); conditions: stronger effect = lower value;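 further: mouse liver mitochondria challenged with calcium chloride; signal normalized to the plate average as 100%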
[4] = polyglutamine aggregate formation blockers (AID 1604); conditions: polyglutamine-induced protein aggregation inhibition assay; stronger effect = higher value; tested at 2.5 µM
[5] = glutamate transport activators, MN-1 cells, MN-1 cell line (AID 1612); conditions: MN-1 motor neuron cells, stronger effect = higher value;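 further: tested at 1 µM final; 0% = mean of DMSO vehicle wells on each plate; positive means more glutamate uptake than control and negative means less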
[6] = 75Q-TubH aggregate inhibition, S. cerevisiae, yeast (AID 1616); conditions: S. cerevisiae 75Q-TubH polyglutamine aggregation suppression; stronger effect = higher value
[7] = compounds altering circadian rhythm period length – cell-based, LOPAC library, luminescence reporter (AID 2774); conditions: circadian reporter cells, at 7 µM, actives lie on both sides;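 further: values are relative to mean of DMSO wells on each plate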
[8] = compounds altering viability of human ES cells (AID 493140); conditions: human embryonic stem cell survival screen; stronger effect = higher value;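 further: cells exposed to compounds for four days before counting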
[9] = P. berghei load reduction in hepatocytes – cell-based, HepG2, luciferase luminescence, HepG2 viability, primary screen (AID 624349; in the data active means parasite load remaining mostly below about 12%, no sharp cut-off; inactive means mostly above about 10%;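 further: 100% = mean of DMSO negative control wells on the same plate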); conditions: P. berghei liver stage in HepG2, luciferase luminescence, concentration not given here; parasite load remaining: stronger effect = lower value; viability: measured here: HepG2 viability without parasites
[10] = tested on: Aerobactin synthetase IucA (Klebsiella pneumoniae); test: inhibition of K. pneumoniae IucA enzyme – biochemical, Tocris library, absorbance (AID 1345561); conditions: purified IucA enzyme assay, absorbance (OD) read-out; stronger effect = lower value;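 tested at 8 µM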;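 further: 100% = enzyme without compound and 0% = no enzyme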
[11] = viability loss with induced miR-34 in A549 – imaging, A549 dox-inducible miR-34, nuclei and caspase counts, primary screen (AID 1347080;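 active means compounds whose cell count with miR-34 switched on is under 0.7 times the count with it off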); conditions: A549 miR-34 inducible, Hoechst nuclei count, 48 h
[12] = MELAS cybrid and Rieske KO viability enhancers – cell-based, MELAS cybrids, Rieske KO mouse fibroblasts, CellTiter-Glo, primary screen (AID 1508586;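 active means mean z-score across replicates of 1.96 or higher in either the MELAS or the Rieske mutant cell line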;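 further: z relative to plate mean and SD of compound and empty wells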); conditions: low glucose
[13] = target: Mitogen-activated protein kinase 7 (Homo sapiens) (UniProt Q13164); test: Gal4-ERK5 driven luciferase induction – cell-based, HTS, primary screen (AID 1508626;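 active means luciferase signal above three times the same-plate solvent-only control wells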;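 further: luciferase driven by Gal4-ERK5 fusion binding five Gal4 sites before minimal TATA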); conditions: HeLa Gal4-ERK5 transactivation, 18 h, at 5 µM, stronger effect = higher value
Chain of Mitogen-activated protein kinase 7 (Homo sapiens) (Q13164 whole entry, looked up, the tested form may be a part): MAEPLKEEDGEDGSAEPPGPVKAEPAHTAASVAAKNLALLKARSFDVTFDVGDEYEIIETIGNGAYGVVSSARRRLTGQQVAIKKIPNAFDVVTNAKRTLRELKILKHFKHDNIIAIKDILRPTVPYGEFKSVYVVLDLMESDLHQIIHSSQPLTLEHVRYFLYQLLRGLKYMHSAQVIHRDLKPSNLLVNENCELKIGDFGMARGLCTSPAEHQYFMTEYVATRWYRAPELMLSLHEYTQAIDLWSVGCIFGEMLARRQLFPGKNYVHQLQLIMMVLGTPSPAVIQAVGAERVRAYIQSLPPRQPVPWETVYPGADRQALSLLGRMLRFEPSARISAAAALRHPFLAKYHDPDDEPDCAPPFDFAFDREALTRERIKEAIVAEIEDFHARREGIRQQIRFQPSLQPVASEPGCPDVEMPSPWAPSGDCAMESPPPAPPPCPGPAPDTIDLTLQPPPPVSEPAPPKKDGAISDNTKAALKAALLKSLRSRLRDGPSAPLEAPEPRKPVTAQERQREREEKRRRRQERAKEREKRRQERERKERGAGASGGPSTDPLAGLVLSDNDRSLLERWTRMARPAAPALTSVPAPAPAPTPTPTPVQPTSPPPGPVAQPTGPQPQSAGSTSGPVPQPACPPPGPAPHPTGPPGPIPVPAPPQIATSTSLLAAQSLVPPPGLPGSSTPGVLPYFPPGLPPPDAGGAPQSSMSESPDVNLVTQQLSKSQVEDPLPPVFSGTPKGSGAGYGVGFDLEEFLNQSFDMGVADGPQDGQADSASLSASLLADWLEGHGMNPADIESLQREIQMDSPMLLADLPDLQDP

[14] = galactose survival enhancers in mitochondrial complex I cybrids – cell-based, galactose medium, ATP luminescence, primary screen (AID 1645843;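 active means z-score of at least 1.8 in each of two replicates, scored against plate mean and spread of sample wells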;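 further: positive z means more ATP and so rescue of galactose-driven cybrid death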); conditions: complex I mutant cybrid cells, 72 h, stronger effect = higher value
[15] = blockers of cellular phospholipid synthesis – cell-based, LOPAC library, screen 4, primary screen (AID 1347384); conditions: animal cells, phospholipid biosynthesis inhibition screen; at 10 µM
[16] = tested on: Hepatitis C virus NS3 helicase; test: blockers of NS3h binding to ssDNA – biochemical, fluorescence polarization, LOPAC1280 library, primary screen (AID 687035; in the data active means inhibition above about 37%); conditions: Purified HCV NS3 helicase, Cy5-dT15 ssDNA binding fluorescence polarization; stronger effect = higher value; concentration not given here
[17] = compounds altering Cy5-DNA-NS3h complex signal – biochemical, LOPAC1280, artefact control for HCV NS3 helicase inhibitor project (AID 687037); conditions: Cy5-DNA-NS3h complex fluorescence interference counterscreen
[18] = tested on: Aerobactin synthetase IucA (Klebsiella pneumoniae, hypervirulent); test: biochemical IucA inhibition screen of LOPAC library by absorbance (AID 1346212); conditions: IucA enzyme assay, absorbance (OD) readout; stronger effect = lower value;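 tested at 8 µM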;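 further: 100% = no compound wells and 0% = no enzyme wells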
[19] = measured here: relative caspase fold change +Dox/-Dox
[20] = measured here: total cells with miR-34 induction, stronger effect = lower value
[21] = measured here: total cells without miR-34 induction
[22] = stronger effect = lower value, cell number ratio, induced over uninduced

CN1CCc2cc3c(cc2[C@H]1[C@@H]1OC(=O)c2c1ccc1c2OCO1)OCO3
score [1]: 1.32
rescue above control [2]: 3.46
cytochrome c release ratio [3]: 0.82
inhibition of aggregation [4]: 59.1%
glutamate uptake change [5]: 4.35%
aggregation suppression score [6]: 0.931
period change [7]: 0.03 h (inactive)
survival [8]: 5.92 (inactive)
parasite load remaining [9]: 65% (inactive) and 87.6% (inactive)
viability [9]: 109% and 77.4%
remaining activity [10]: 114% (inactive)
fold change ([11]; stronger effect = lower value): 0.865 (inactive) and 0.821 (inactive) and 0.983 (inactive)
fold change [11, 19]: 1.2 and 0.761 and 1.26
cell count [11, 20]: 9130 and 8360 and 9120
cell count [11, 21]: 10600 and 10200 and 9280
z-score ([12]; MELAS cybrid survival, CellTiter-Glo 48 h, stronger effect = higher value): -0.206 (inactive)
z-score ([12]; Rieske KO mouse fibroblast survival, CellTiter-Glo 72 h): -0.158
luciferase signal [13]: 44 AU (inactive)
z-score [14]: 0.335 (inactive)

Cc1ccc2c(c1)C1(CCN(CCc3nc(-c4ccccc4)oc3C)CC1)OC(=O)N2
remaining activity [10]: 95% (inactive)
fold change [11, 22]: 0.966 (inactive)
fold change [11, 19]: 1.87
cell count [11, 20]: 5420
cell count [11, 21]: 5610
z-score [14]: -0.635 (inactive)

N#Cc1ccc(N2CCN(C(=O)COc3ccc4[nH]cc(CCN)c4c3)CC2)cc1
remaining activity [10]: 112% (inactive)
fold change [11, 22]: 0.857 (inactive)
fold change [11, 19]: 1.69
cell count [11, 20]: 8510
cell count [11, 21]: 9930
outcome [15]: inactive
z-score [14]: 0.16 (inactive)

O=C(Cc1ccc(Cl)c(Cl)c1)N1CCCCC1CN1CCCC1 (configuration not stated)
period change [7]: -0.135 h (inactive)
inhibition [16]: -2% (inactive)
fluorescence ratio (interference) [17]: 0.9 (inactive)
remaining activity [10]: 106% (inactive)
remaining activity [18]: 90.2% (inactive)
fold change ([11]; stronger effect = lower value): 1.01 (inactive) and 0.956 (inactive)
fold change [11, 19]: 1.27 and 0.734
cell count [11, 20]: 9780 and 8020
cell count [11, 21]: 9720 and 8380
outcome [15]: inactive
z-score [14]: 0.175 (inactive) and -0.475 (inactive)

Cn1c2c(c3ccccc31)CCNCC2
remaining activity [10]: 98.4% (inactive)
fold change [11, 22]: 0.896 (inactive)
fold change [11, 19]: 1.23
cell count [11, 20]: 8130
cell count [11, 21]: 9070
z-score [14]: -0.23 (inactive)

O=C(O)C1=CCCN(CCOC(c2ccc(C(F)(F)F)cc2)c2ccc(C(F)(F)F)cc2)C1
remaining activity [10]: 122% (inactive)
fold change [11, 22]: 0.921 (inactive)
fold change [11, 19]: 0.739
cell count [11, 20]: 8210
cell count [11, 21]: 8910
z-score [14]: 5.47 (active)

CC(C)(Cc1c[nH]c2ccc(Cl)cc12)NCCOc1ccccc1OCC1CC1
remaining activity [10]: 119% (inactive)
fold change [11, 22]: 0.921 (inactive)
fold change [11, 19]: 1.09
cell count [11, 20]: 226
cell count [11, 21]: 246
z-score [14]: -1.23 (inactive)

O=c1ccc2[nH]cc(C3=CCNCC3)c2[nH]1
remaining activity [10]: 123% (inactive)
fold change ([11]; stronger effect = lower value): 0.986 (inactive)
fold change [11, 22]: 0.934 (inactive)
fold change [11, 19]: 2.8 and 0.965
cell count [11, 20]: 10100 and 7840
cell count [11, 21]: 10200 and 8390
outcome [15]: inactive
z-score [14]: 0.725 (inactive) and 0.015 (inactive)

Cc1ccc2c(c1)Cc1c(C(=O)NN3CCCCC3)nn(-c3ccc(Cl)cc3Cl)c1-2
remaining activity [10]: 102% (inactive)
fold change [11, 22]: 0.912 (inactive)
fold change [11, 19]: 1.23
cell count [11, 20]: 5690
cell count [11, 21]: 6240
z-score [14]: -0.67 (inactive)

CN1CC[C@@H]2CN3CCc4cccc(c43)[C@@H]2C1
remaining activity [10]: 120% (inactive)
fold change [11, 22]: 0.917 (inactive)
fold change [11, 19]: 0.673
cell count [11, 20]: 8120
cell count [11, 21]: 8850
z-score [14]: -0.34 (inactive)

CCCN(CCC)C1CCc2ccc(O)cc2C1 (configuration not stated)
period change [7]: 0.255 h (inactive)
inhibition [16]: -4% (inactive)
fluorescence ratio (interference) [17]: 1 (inactive)
remaining activity [10]: 121% (inactive)
fold change ([11]; stronger effect = lower value): 0.974 (inactive) and 1.05 (inactive)
fold change [11, 19]: 0.963 and 0.686
cell count [11, 20]: 10200 and 7960
cell count [11, 21]: 10500 and 7600
outcome [15]: inactive
z-score [14]: -0.285 (inactive) and -0.13 (inactive)

CC(C)(c1ccc(OCC2CO2)cc1)c1ccc(OCC2CO2)cc1 (configuration not stated)
remaining activity [10]: 110% (inactive)
fold change ([11]; stronger effect = lower value): 0.903 (inactive) and 0.927 (inactive) and 0.945 (inactive)
fold change [11, 19]: 1.23 and 0.827 and 0.981
cell count [11, 20]: 5020 and 5510 and 8910
cell count [11, 21]: 5560 and 5950 and 9430
z-score [14]: -0.925 (inactive)

C[C@H]1CCC/C=C/C2C[C@H](O)C[C@H]2[C@H](O)/C=C/C(=O)O1 (some centres not stated)
remaining activity [10]: 129% (inactive)
fold change ([11]; stronger effect = lower value): 1.05 (inactive) and 1.09 (inactive)
fold change [11, 19]: 1.17 and 1.67
cell count [11, 20]: 2000 and 1470
cell count [11, 21]: 1910 and 1340
z-score [14]: -0.56 (inactive)

COc1ccc(C(=O)c2c(C)n(CCN3CCOCC3)c3cc(I)ccc23)cc1
remaining activity [10]: 93.9% (inactive)
fold change ([11]; stronger effect = lower value): 1.09 (inactive)
fold change [11, 19]: 0.642
cell count [11, 20]: 2860
cell count [11, 21]: 2630
z-score [14]: -0.38 (inactive)

COc1ccc(-n2nc(C(F)(F)F)cc2-c2ccc(Cl)cc2)cc1
period change [7]: 0.125 h (inactive)
remaining activity [10]: 119% (inactive)
remaining activity [18]: 109% (inactive)
fold change [11, 22]: 0.91 (inactive)
fold change [11, 19]: 0.729
cell count [11, 20]: 7020
cell count [11, 21]: 7710
z-score [14]: -0.695 (inactive)
